These results are taken from PubChem BioAssay (NCI).

Test systems include NCI-H23 lung; NCI-H226 lung; NCI-H322M lung; HOP-62 NSCLC; NCI-H460 lung; HOP-92 NSCLC; NCI-H522 lung; A549/ATCC NSCLC; 786-0 renal; COLO 205 colon; DU-145 prostate; K-562 leukemia; MALME-3M melanoma; MDA-MB-231 breast; RXF 393 renal; SF-268 CNS; SF-295 CNS; SF-539 CNS; UACC-257 melanoma; M14 melanoma.
Common to all, as to assay: NCI-60 one-dose screen, 48 h (100 = growth as untreated, 0 = no growth, -100 = all killed)
Settings in all cases: 10 µM unless noted

SMILES strings stand for the structures. This is part of a sample that, as a whole, favours compounds with a hit. Of some 83,000 tested, about 20% had one in any assay.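 Cells were grown in 96-well plates and exposed to the test compound at a single concentration for 48 hours; results are reported as percent growth, with values below 10 considered active.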 A number with no mark means an inactive call. Activity calls are given as the source filed them.

In the case of `O=S(=O)(Oc1ccc(-c2cn3ccsc3n2)cc1)c1cccc(C(F)(F)F)c1`, the growth in the assay with NCI-H23 lung is 109%; in the assay with NCI-H226 lung it was 90.2%; in the assay with NCI-H322M lung, 103%; in the assay with HOP-62 NSCLC, 110%; in the assay with NCI-H460 lung, 104%; in the assay on HOP-92 NSCLC, 106%. Besides, the growth in the assay on NCI-H522 lung is 94.6%; in the assay on A549/ATCC NSCLC it was 98.9%; in the assay with 786-0 renal, 102%; in the assay with COLO 205 colon, 113%; in the assay on DU-145 prostate, 103%; in the assay with K-562 leukemia, 96.9%. Moreover, the growth with MALME-3M melanoma is 91.3%; in the assay with MDA-MB-231 breast, 101%; with RXF 393 renal, 100%; in the assay on SF-268 CNS it was 110%; with SF-295 CNS, 98.3%; with SF-539 CNS, 101%. The growth was 99.6% in the assay on UACC-257 melanoma and 101% in the assay with M14 melanoma.

Take `Cc1csc(/N=C(N)/N=C(\N)c2cccnc2)n1`: the growth in the assay on NCI-H23 lung was 78%; in the assay with NCI-H226 lung it was 85.4%; in the assay on NCI-H322M lung it was 87.2%; with HOP-62 NSCLC, 74.1%; with NCI-H460 lung, 62.3%; with HOP-92 NSCLC it was 51.7%. The growth in the assay on NCI-H522 lung is 54.4%; with A549/ATCC NSCLC, 82%; in the assay with 786-0 renal it was 90.6%; with COLO 205 colon it was 81.8%; with DU-145 prostate, 96.8%; with K-562 leukemia, 42.4%. In addition, the growth was 60.7% in the assay on MALME-3M melanoma; 86.9% in the assay on MDA-MB-231 breast; 89.7% in the assay with RXF 393 renal; 77.2% in the assay on SF-268 CNS; 48.4% in the assay on SF-295 CNS; 79.5% with SF-539 CNS. For the same compound, the growth was 95.5% in the assay on UACC-257 melanoma and 51.6% in the assay on M14 melanoma.

With `CC(=O)/C(N=Nc1ccc2oc(=O)ccc2c1)=C(\C)O`, the growth was 27.5% with NCI-H23 lung; 42.6% in the assay on NCI-H226 lung; 55.1% in the assay with NCI-H322M lung; 26.2% in the assay on HOP-62 NSCLC; 14.6% in the assay on NCI-H460 lung; 2.61% (active) in the assay on HOP-92 NSCLC. Further, the growth is 31% with NCI-H522 lung; 23.6% in the assay on A549/ATCC NSCLC; 37.5% in the assay with 786-0 renal; 15.2% in the assay on COLO 205 colon; 48.5% in the assay with DU-145 prostate; 9.96% (active) with K-562 leukemia. The growth in the assay with MALME-3M melanoma was 58.3%; in the assay with MDA-MB-231 breast it was 61.2%; in the assay on RXF 393 renal it was 51.6%; in the assay on SF-268 CNS it was 45.7%; in the assay with SF-295 CNS, 22.5%; in the assay on SF-539 CNS it was 51.5%. For the same compound, the results for the growth in the assay with UACC-257 melanoma and in the assay on M14 melanoma were 37.5% and 35.7%, respectively.

Consider `C/C(=C(\c1ccc(O)cc1)c1ccc(OCCN2CCCCCC2)cc1)c1ccc(Cl)cc1`, for which the growth in the assay on NCI-H23 lung is -80.3% (active); in the assay with NCI-H226 lung, -64.1% (active); with NCI-H322M lung, -18.9% (active); in the assay with HOP-62 NSCLC, -82.5% (active); in the assay on NCI-H460 lung, -55.9% (active); with HOP-92 NSCLC, -86.8% (active). The growth with NCI-H522 lung is -86.9% (active); with A549/ATCC NSCLC, -72.4% (active); in the assay with 786-0 renal, -77.4% (active); in the assay with COLO 205 colon it was -63.4% (active); in the assay on DU-145 prostate, -86.4% (active); in the assay on K-562 leukemia, 5.91% (active). Besides, the growth in the assay with MALME-3M melanoma was -80.3% (active); in the assay on MDA-MB-231 breast, -85% (active); in the assay on RXF 393 renal, -87.4% (active); in the assay on SF-268 CNS it was -62.5% (active); with SF-295 CNS, -93.7% (active); in the assay with SF-539 CNS it was -91.8% (active). For the same compound, the growth with UACC-257 melanoma was -81.8% (active); in the assay with M14 melanoma, -86.5% (active).

As to `O=C(Nc1cccc(C(F)(F)F)c1)N1CCN(c2cc(-c3cn(-c4ccccc4)nc3-c3cccc(O)c3)ccn2)CC1`, the growth was 37.7% in the assay with NCI-H23 lung; 30.3% in the assay with NCI-H226 lung; 73.9% in the assay on NCI-H322M lung; 91.3% with HOP-62 NSCLC; 63.4% in the assay with NCI-H460 lung; 35.7% in the assay with HOP-92 NSCLC. The growth in the assay on NCI-H522 lung was 31%; in the assay with A549/ATCC NSCLC, 44.8%; in the assay with 786-0 renal, 54.6%; in the assay with COLO 205 colon, 60%; with DU-145 prostate, 61.2%; in the assay on K-562 leukemia, 30.6%. In addition, the growth is 46.3% in the assay on MALME-3M melanoma; 54% in the assay with MDA-MB-231 breast; 46.7% in the assay on RXF 393 renal; 59.4% in the assay with SF-268 CNS; 22.8% in the assay on SF-295 CNS; 54.7% in the assay with SF-539 CNS. In addition, the figures for the growth in the assay on UACC-257 melanoma and in the assay on M14 melanoma were 67.6% and 41.2%, respectively.

For the compound `CC(=O)c1c([Si](C)(C)C)c2cc(C#N)ccn2c1C(=O)c1ccc(Br)cc1`, the growth is 84.1% in the assay with NCI-H23 lung; 76.9% in the assay on NCI-H226 lung; 85.3% in the assay with NCI-H322M lung; 88.3% in the assay with HOP-62 NSCLC; 95.5% with NCI-H460 lung; 81.9% with HOP-92 NSCLC. The growth in the assay on NCI-H522 lung is 70.5%; in the assay on A549/ATCC NSCLC it was 90.3%; in the assay on 786-0 renal it was 76.5%; in the assay with COLO 205 colon, 104%; in the assay with DU-145 prostate, 99.9%; in the assay with K-562 leukemia, 82.4%. Moreover, the growth is 92.9% in the assay with MALME-3M melanoma; 85.4% with MDA-MB-231 breast; 78.5% in the assay on RXF 393 renal; 79.1% in the assay on SF-268 CNS; 90.9% in the assay on SF-295 CNS; 95.5% with SF-539 CNS. Moreover, the growth in the assay with UACC-257 melanoma is 101%; in the assay on M14 melanoma, 97.4%.

For the compound `COc1ccc(C(=O)c2c(N)c(C#N)cn2-c2ccc(Cl)cc2Cl)cc1`, the growth in the assay on NCI-H23 lung is 93.3%; with NCI-H226 lung, 97.2%; with NCI-H322M lung it was 93.8%; with HOP-62 NSCLC, 99.7%; in the assay with NCI-H460 lung it was 100%; in the assay on HOP-92 NSCLC, 101%. Moreover, the growth in the assay with NCI-H522 lung was 90.3%; with A549/ATCC NSCLC, 93.4%; with 786-0 renal, 103%; in the assay with COLO 205 colon, 109%; with DU-145 prostate it was 110%; in the assay on K-562 leukemia, 93.6%. Moreover, the growth in the assay with MALME-3M melanoma is 96.9%; in the assay on MDA-MB-231 breast it was 90.8%; in the assay on RXF 393 renal, 97%; with SF-268 CNS, 100%; in the assay with SF-295 CNS, 98.8%; in the assay with SF-539 CNS, 102%. In addition, the figures for the growth in the assay with UACC-257 melanoma and in the assay on M14 melanoma were 98.2% and 91.2%, respectively.

For the compound `CCN(CC)c1ccc(/C=N/NC(=O)c2ccc(S(N)(=O)=O)cc2)c(O)c1`, the growth is 20.7% in the assay on NCI-H23 lung; 43.1% in the assay with NCI-H226 lung; 22.1% with NCI-H322M lung; 11.6% in the assay on HOP-62 NSCLC; 4.16% (active) with NCI-H460 lung; 53.1% in the assay with HOP-92 NSCLC. The growth in the assay on NCI-H522 lung is 15.1%; in the assay on A549/ATCC NSCLC it was 16%; in the assay with 786-0 renal, 4.11% (active); with COLO 205 colon, 14.3%; in the assay on DU-145 prostate, 31.1%; in the assay with K-562 leukemia, 12.4%. Moreover, the growth was -1.7% (active) in the assay with MALME-3M melanoma; 34% in the assay with MDA-MB-231 breast; -4.11% (active) with RXF 393 renal; 20.5% with SF-268 CNS; 12.6% with SF-295 CNS; 5% (active) in the assay on SF-539 CNS. The growth with UACC-257 melanoma was -10.2% (active); in the assay with M14 melanoma, 1.08% (active).
